Measured values taken from PubChem BioAssay AID1728 (National Center for Advancing Translational Sciences (NCATS), 2009).
The list shows a part of the results. Results filed as inconclusive are left out. The source made the active and inactive calls. Calls come from the whole dose curve; as a rule, active = well fitted curve in the direction sought with a large enough effect; inconclusive = small, poorly fitted or top-dose-only effect, or another doubt; inactive = no such curve, though single readings can be large or run the other way.

What follows are compounds tested against RAF proto-oncogene serine/threonine-protein kinase (Homo sapiens) (UniProt P04049) (assay: Assay for Inhibitors of the ERK Signaling Pathway using a Homogeneous Screening Assay: c-Raf Inhibition). Conditions: homogeneous biochemical assay; series mostly up to 76.9 µM.
Chain of RAF proto-oncogene serine/threonine-protein kinase (Homo sapiens) (P04049 whole entry, looked up): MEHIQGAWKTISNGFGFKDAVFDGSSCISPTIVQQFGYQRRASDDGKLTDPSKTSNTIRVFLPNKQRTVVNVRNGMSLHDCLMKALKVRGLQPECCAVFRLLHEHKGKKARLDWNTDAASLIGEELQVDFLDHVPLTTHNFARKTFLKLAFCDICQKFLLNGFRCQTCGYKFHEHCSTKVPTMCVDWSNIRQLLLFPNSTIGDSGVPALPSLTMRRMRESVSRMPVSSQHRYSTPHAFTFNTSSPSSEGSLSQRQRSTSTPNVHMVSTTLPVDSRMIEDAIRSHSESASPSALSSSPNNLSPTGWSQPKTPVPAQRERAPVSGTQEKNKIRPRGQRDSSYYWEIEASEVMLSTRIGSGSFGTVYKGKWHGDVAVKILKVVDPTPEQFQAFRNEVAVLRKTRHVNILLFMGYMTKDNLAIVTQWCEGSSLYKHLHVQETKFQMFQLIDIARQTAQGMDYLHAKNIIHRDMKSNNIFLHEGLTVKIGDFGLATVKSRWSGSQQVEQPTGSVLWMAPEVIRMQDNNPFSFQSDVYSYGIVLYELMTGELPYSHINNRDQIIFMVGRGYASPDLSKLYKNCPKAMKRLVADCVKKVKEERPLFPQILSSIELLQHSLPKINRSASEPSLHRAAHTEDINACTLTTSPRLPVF
Source text: qHTS Assay for Inhibitors of the ERK Signaling Pathway using a Homogeneous Screening Assay
NIH Chemical Genomics Center [NCGC]
NIH Molecular Libraries Screening Centers Network [MLSCN]
Assay Submitter (PI): Dr. Wei Zheng, NCGC/NIH
The Ras/extracellular-signal-regulated kinase (ERK) mitogen activated protein (MAP) kinase signaling pathway (ERK1/2 cascade) plays is a key role in transmitting signals from the cell surface to the nucleus (Nishida and Gotoh 1993; Chang and Karin, 2001). The cascade is initiated by the small G-protein Ras, which recruits Raf […], where activation occurs. Alternatively, this pathway can be activated by elevating intracellular cAMP.
Activation of the ERK pathway is essential in increased cell division and cell survival. Sustained and constitutive activation of the ERK pathway, however, has been linked to uncontrolled cell proliferation, increased cell survival, and tumor progression. Thus, the ERK has been as an attractive target for cancer chemotherapy in the past few years (Sebolt-Leopold and Herrera, 2004). […]
The HTRF kinase assay (components supplied as kit by Cisbio) was chosen for the EGFR and EGFR mutant enzyme assays that applied the time resolved fluorescence resonance energy transfer (TR-FRET) principle. […]

Compound | outcome
O=[N+]([O-])c1ccccc1N/N=C1\CCc2ccccc21 | inactive
CN(C)c1ccc(Nc2c3c4c(cccc4n(C)c2=O)C(=O)c2ccccc2-3)cc1 | inactive
